Where “and” joins values, the source holds several entries; their conditions need not be identical. Identical values can stand only once. About 1,900 (0.58%) of roughly 330,000 compounds were called active. Not shown: some 4% with an inconclusive outcome. Only a sample is shown. Potency and affinity values are given separately. Values without a mark were called inactive. Rule as the data show it: inconclusive = inhibition above about 70% without an active follow-up result; inactive = below that.
Experiment: M. tuberculosis growth inhibition, HTS (AID 449762);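 also: bacterial growth assessed after seven days of incubation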
Conditions: M. tuberculosis H37Rv growth inhibition, 7H9 media; at 25 µM; active compounds read high

Q: For `CN1C(=O)CSc2ccc(NC(=O)N3CCOCC3)cc21`, which inhibition is on record?
A: 8.66%

Q: Which inhibition does the source give for `CCC(=O)Oc1c(S(=O)(=O)c2ccc(C)cc2)c(C)nn1C(C)(C)C` here?
A: 11.5%

Q: Which inhibition does the source give for `CCOc1ccc(Cc2nnc(SCC(=O)Nc3ccc(OC)cc3)n(N)c2=O)cc1` here?
A: 0.84%

Q: With `COc1ccc(Cc2nnc(SCC(=O)Nc3ccccc3C)n(N)c2=O)cc1` as the compound, how does the inhibition read?
A: -1.95%

Q: For `N#Cc1c(N)n[nH]c1CCCN`, which inhibition is on record?
A: 0.78%

Q: With `Nc1c2ccccc2nc2ccccc12` as the compound, how does the inhibition read?
A: -8.85% and 58.8%

Q: With `O=C(O)c1cc(Cl)nc2ccccc12` as the compound, how does the inhibition read?
A: 2.9%

Q: With `CCCCOc1ccc(OCCNC(=O)C2CCCN2C(=O)Nc2ccccc2)cc1` (centres undefined) as the compound, how does the inhibition read?
A: 8.66%

Q: With `COc1cc(C(=S)N2CCOCC2)cc(OC)c1OC(=O)c1ccc(C)cc1` as the compound, how does the inhibition read?
A: 8.19%

Q: Which inhibition does the source give for `CCCc1nc2ccccc2c(C(=O)O)c1CC` here?
A: 2.61%

Q: Which inhibition does the source give for `COc1cc2c(cc1OC)C1(Nc3c-2c(C)nn3-c2ccccc2)C(=O)Nc2ccccc21` (centres undefined) here?
A: 9.01%

Q: For `COc1cc2c(cc1OC)C1(NCC2)C(=O)Nc2ccccc21` (centres undefined), which inhibition is on record?
A: 4.39%

Q: Which inhibition does the source give for `COC(=O)c1sc(-c2ccccc2)cc1NC(=O)c1cc(OC)cc(OC)c1` here?
A: 6.45%

Q: Which inhibition does the source give for `Cc1cccc(C)c1-n1c(C)nn(Cc2ccc([N+](=O)[O-])cc2)c1=O` here?
A: -15.4%

Q: Which inhibition does the source give for `C(=N\Nc1ccccn1)/c1ccc2c(c1)OCCO2` here?
A: -4.47%

Q: With `C(=N\Nc1nc2ccccc2[nH]1)/c1ccc2c(c1)OCCO2` as the compound, how does the inhibition read?
A: 12.1%

Q: Which inhibition does the source give for `O=C(NN1C(=O)NC2(CCCCC2)C1=O)c1ccc(-c2ccc([N+](=O)[O-])cc2)o1` here?
A: 4.8%

Q: With `CCOC(=O)C1CCCN(S(=O)(=O)c2cccc3cccnc23)C1` (centres undefined) as the compound, how does the inhibition read?
A: -4.82%

Q: For `O=C1N(CCCN2C(=O)C3(OCCO3)c3ccccc32)c2ccccc2C12OCCO2`, which inhibition is on record?
A: -3.19%

Q: For `O=C1N(CCCCN2C(=O)C3(OCCO3)c3ccccc32)c2ccccc2C12OCCO2`, which inhibition is on record?
A: -3.23%

Q: Which inhibition does the source give for `O=C1O[C@@H]([C@H](O)CO)C(O)=C1O` here?
A: -0.84%

Q: Which inhibition does the source give for `Cn1c(C(=O)NCc2ccc3c(c2)OCO3)cc2sccc21` here?
A: 9.66%

Q: With `CN1OC(c2ccccc2)=C(CO)C1c1ccccc1` (centres undefined) as the compound, how does the inhibition read?
A: -1.69%

Q: For `COc1ccc(-c2c(-c3ccc(OC)c(C)c3O)n[nH]c2C)cc1`, which inhibition is on record?
A: 10.4%

Q: For `O=C(NCc1ccc(Cl)cc1)c1ccc(CSc2nc3ccncc3[nH]2)cc1`, which inhibition is on record?
A: 5.93%

Q: With `O=C(c1ccc(CSc2nc3ccncc3[nH]2)cc1)N1CCN(c2cccc(Cl)c2)CC1` as the compound, how does the inhibition read?
A: 60.3%

Q: With `O=C(c1ccco1)N1CCCC(c2nc3c(nnn3Cc3cccc(Cl)c3)c(=O)[nH]2)C1` (centres undefined) as the compound, how does the inhibition read?
A: -2.33%

Q: For `C#CCCC(=O)c1ccccc1/C=[N+](\[O-])c1ccccc1`, which inhibition is on record?
A: -2.08%

Q: For `CCOC(=O)c1ccc(Nc2ccc([N+](=O)[O-])cn2)cc1`, which inhibition is on record?
A: -5.22%

Q: With `COc1cccc(-c2n[nH]c(=S)n2Cc2ccco2)c1` as the compound, how does the inhibition read?
A: 8.56%

Q: Which inhibition does the source give for `COCc1c(C(=O)N/N=C(/C)c2cccs2)nnn1-c1nonc1N` here?
A: -8.26%

Q: Which inhibition does the source give for `CCOc1ccc(NC(=O)CCC(=O)Nc2cc(OC)c(NC(=O)c3ccco3)cc2OC)cc1` here?
A: 20.8%

Q: With `CCN1C(=O)[C@H]2[C@@H](c3ccc(-c4ccccc4)cc3)N[C@@](C)(C(=O)OC)[C@H]2C1=O` as the compound, how does the inhibition read?
A: 1.42%

Q: Which inhibition does the source give for `COc1cc(CCC(C)=O)ccc1OC(=O)c1c(F)cccc1Cl` here?
A: 3.02%

Q: With `COc1cc(/C=C/c2cc[n+](C)cc2)ccc1OCC(=O)Nc1ccccc1` as the compound, how does the inhibition read?
A: -0.02%

Q: Which inhibition does the source give for `COc1ccc(NC(=O)COc2ccc(/C=C/c3cc[n+](C)cc3)cc2OC)cc1` here?
A: -3.55%

Q: Which inhibition does the source give for `CCCCCCc1nc(C(N)=O)c2[nH]c(=O)n(-c3ccc(OC)cc3OC)c2n1` here?
A: 7.81%

Q: With `Cc1cc(C)c(CN2CCC(n3nccc3NC(=O)C3CCOC3)CC2)cc1C` (centres undefined) as the compound, how does the inhibition read?
A: -0.02%

Q: With `OC1(c2cccc(C(F)(F)F)c2)CCN(Cc2nnnn2CCc2ccccc2)CC1` as the compound, how does the inhibition read?
A: 1.32%

Q: Which inhibition does the source give for `Cc1ccc(N2Cc3ccccc3C2=N)cc1[N+](=O)[O-]` here?
A: 2.11%

Q: With `COc1cc(NS(=O)(=O)c2ccc(OC)c(C)c2C)c(OC)cc1Cl` as the compound, how does the inhibition read?
A: -6.31%

Q: Which inhibition does the source give for `Cc1cccc(NC(=O)CSc2cccc3cccnc23)c1` here?
A: -1.29%

Q: With `O=C(CSc1cccc2cccnc12)Nc1cccc(S(=O)(=O)N2CCOCC2)c1` as the compound, how does the inhibition read?
A: -4.53%

Q: With `COc1ccc(NC(=O)CN(C)C(=O)c2cc(C)on2)cc1` as the compound, how does the inhibition read?
A: 2.44%

Q: Which inhibition does the source give for `O=C(OCC(=O)c1ccc[nH]1)C1=COCCO1` here?
A: 18.8%

Q: Which inhibition does the source give for `O=C(OCC(=O)c1cccs1)c1ccccc1` here?
A: -1.72%

Q: With `Cc1c(Cl)cccc1NC(CC(=O)c1ccccc1)C(=O)OCC(=O)c1cccs1` (centres undefined) as the compound, how does the inhibition read?
A: -5.49%

Q: For `O=C(COC(=O)c1cccs1)c1ccc2c(c1)OCCO2`, which inhibition is on record?
A: -22.5%

Q: Which inhibition does the source give for `Cc1cc(C(=O)CSc2n[nH]c(N)n2)c(C)n1-c1cccc(F)c1` here?
A: -3.82%

Q: With `COC(=O)c1ccc(-n2c(C)cc(C(=O)COC(=O)C3=COCCO3)c2C)cc1` as the compound, how does the inhibition read?
A: 48.5%

Q: With `O=C(CCC(=O)c1cccs1)OCC(=O)c1ccccc1` as the compound, how does the inhibition read?
A: 2.32%

Q: Which inhibition does the source give for `O=C(CC(Nc1ccccc1Cl)C(=O)OCC(=O)c1cccs1)c1ccccc1` (centres undefined) here?
A: 2.88%

Q: For `COCCCn1c(SCC(=O)N2CCOCC2)nc2cc(Cl)ccc2c1=O`, which inhibition is on record?
A: -3.72%

Q: For `CCOC(=O)CNC(=S)N(Cc1ccccc1)Cc1cccs1`, which inhibition is on record?
A: 2.83%

Q: For `O=C(CN(Cc1ccccc1Cl)C(=O)c1csnn1)NCCc1ccccc1`, which inhibition is on record?
A: 4.65%

Q: For `Cc1occc1C(=O)Nc1ccccc1C#N`, which inhibition is on record?
A: -1.21%

Q: Which inhibition does the source give for `CC(C)CCOC(=O)C1[C@H]2C(=O)N(Cc3cccs3)C[C@]23C=C[C@H]1O3` (some centres undefined) here?
A: 0.09%

Q: With `O=c1c2ccccc2ncn1-c1ccc([N+](=O)[O-])cc1[N+](=O)[O-]` as the compound, how does the inhibition read?
A: 4.34%

Q: Which inhibition does the source give for `O=[N+]([O-])c1ccccc1-n1cnc2ccccc21` here?
A: 8.38%

Q: Which inhibition does the source give for `COc1cc(C(=O)OCC(=O)NCc2ccccc2)cc(NC(=O)c2ccco2)c1OC` here?
A: 6.91%

Q: Which inhibition does the source give for `C1=C(c2ccccc2)CCN(c2ncnc3nc[nH]c23)C1` here?
A: 1.26%

Q: With `COc1ccccc1-n1c(N)c(C(N)=O)sc1=S` as the compound, how does the inhibition read?
A: -2.51%

Q: Which inhibition does the source give for `CC(=O)c1ccc(OC(=O)CCc2nc3ccccc3s2)cc1` here?
A: -3.41%

Q: With `COC(=O)N1CCN(c2ccc(Cl)c(Cl)c2)CC1` as the compound, how does the inhibition read?
A: -0.8%

Q: For `CCOC(=O)N1CCN(c2ccc(Cl)c(Cl)c2)CC1`, which inhibition is on record?
A: -2.84%

Q: With `N#CCCn1cc(C(=O)Nc2ccc(C(=O)O)cc2)c(-c2cc3ccccc3o2)n1` as the compound, how does the inhibition read?
A: -8.4%

Q: Which inhibition does the source give for `CC(C)n1cnc2c(Nc3cccc(Cl)c3)nc(NCCCO)nc21` here?
A: 27%

Q: Which inhibition does the source give for `CC(C)C[C@H](CO)Nc1nc(Nc2cccc(Cl)c2)c2ncn(C(C)C)c2n1` here?
A: 62.4%

Q: With `CC(C)(C)n1nnnc1CN1CCSCC1` as the compound, how does the inhibition read?
A: 1.25%

Q: With `COC(=O)c1cc(NC2c3ncccc3C(=O)N2Cc2ccccc2)cc(C(=O)OC)c1` (centres undefined) as the compound, how does the inhibition read?
A: 2.2%

Q: With `CCOC(=O)c1nnn(-c2nonc2-c2ccccc2)c1C` as the compound, how does the inhibition read?
A: 7.53%

Q: For `Cc1c(C(=O)O)sc2nc3n(c(=O)c12)CCC(C)CC3` (centres undefined), which inhibition is on record?
A: -4.08%

Q: With `CCOC(=O)c1sc2nc3n(c(=O)c2c1C)CCC3` as the compound, how does the inhibition read?
A: -4.9%

Q: For `COc1ccc(-c2cc(NCCc3ccncc3)n3ncnc3n2)cc1`, which inhibition is on record?
A: -2.4%

Q: Which inhibition does the source give for `COc1ccc(-c2cc(NCc3ccccn3)n3ncnc3n2)cc1` here?
A: 65.8%

Q: For `COc1ccc(NC(=O)Cn2c(=O)n(-c3ccc(OC)cc3OC)c(=O)c3c(C)c(C)sc32)cc1`, which inhibition is on record?
A: -0.67%

Q: With `CC(C)N(CC(N)=O)c1ccc(S(=O)(=O)N2CCCC2)cn1` as the compound, how does the inhibition read?
A: -5.77%

Q: With `NC(=O)C1CCN(C(=O)COc2ccc3ccc(=O)oc3c2)CC1` as the compound, how does the inhibition read?
A: -9.39%

Q: Which inhibition does the source give for `CCOC(=O)C1=C(C)Nc2nc(SC)nn2C1c1ccc(C(=O)OC)cc1` (centres undefined) here?
A: -5.54%

Q: With `CCOC(=O)C1=C(C)Nc2nc(SCC)nn2C1c1ccc(OC)cc1` (centres undefined) as the compound, how does the inhibition read?
A: 5.22%

Q: For `O=C(NCc1ccccc1)c1nccnc1CO`, which inhibition is on record?
A: 0.4%

Q: For `CN(C)S(=O)(=O)c1ccc(C(=O)NCc2nnc(SCC(=O)c3ccccc3)o2)cc1`, which inhibition is on record?
A: -10.3%

Q: Which inhibition does the source give for `COc1cc(O)c(C(CCN2CCCC(C)C2)c2cc(OC)c(OC)c(OC)c2)c(OC)c1` (centres undefined) here?
A: -1.23%

Q: Which inhibition does the source give for `O=C(Nc1ccc(-c2nc3ccccc3s2)cc1)c1cc(-n2cnnc2)ccc1Cl` here?
A: -1.18%

Q: With `Cc1ccc(-c2nc3ccccc3s2)cc1NC(=O)c1cc(-n2cnnc2)ccc1Cl` as the compound, how does the inhibition read?
A: 3.06%

Q: Which inhibition does the source give for `Cc1cc(C)c(NC(=O)Cn2ncc3ccccc32)c(C)c1` here?
A: -0.59%

Q: Which inhibition does the source give for `COC(=O)c1ccc(OC(=O)c2cccs2)cc1` here?
A: 19.3%

Q: With `Cc1ccc(N2C(=O)C3CCCN3C2=S)c(C)c1` (centres undefined) as the compound, how does the inhibition read?
A: 5.68%

Q: Which inhibition does the source give for `Nc1ncc([N+](=O)[O-])cc1S(=O)(=O)c1ccccc1` here?
A: 2.55%

Q: For `NS(=O)(=O)c1ccc(S(=O)(=O)c2ccccc2)nc1`, which inhibition is on record?
A: 1.3%

Q: For `C#CCNC(=O)C1=C[C@@H](C)C[C@@H](OCc2ccc(CO)cc2)O1`, which inhibition is on record?
A: 2.19%

Q: Which inhibition does the source give for `COc1ccc(-c2cc(-n3c(C(F)(F)F)nc4ccccc43)n(CCC#N)n2)cc1` here?
A: 5.23%

Q: Which inhibition does the source give for `COc1ccc(-c2cc3nc(-c4ccccc4)cc(N4CCC(O)CC4)n3n2)cc1` here?
A: 8.92%

Q: For `Cc1ccc(S(=O)(=O)Nc2c(C)n(C)n(-c3ccccc3)c2=O)cc1C(=O)NCc1ccccc1`, which inhibition is on record?
A: -5.64%
